Assay [1] is described as follows: yeast TOR pathway RPL19A-GFP modulators, primary screen, cell-based, S. cerevisiae, multiplex flow cytometry (AID 1862).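 Note: lower values mimic rapamycin by blocking the RPL19A rise seen in DMSO cells.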 Particulars: S. cerevisiae RPL19A-GFP strain, flow cytometry fluorescence, 3 h; at 10 µM; stronger effect = lower value. A general note: In flow cytometry, cells or beads pass a laser one at a time.
Assay [2] in a line: modulators of MEP2-GFP levels in yeast, primary screen, S. cerevisiae, multiplex flow cytometry (AID 1867;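 active = GFP response, as percent of the DMSO control, above the screen-wide mean plus 3 SD, about 139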;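 note: median GFP channel fluorescence of barcode-gated MEP2-GFP cells measured by flow cytometry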). Particulars: S. cerevisiae MEP2-GFP strain, 3 h, at 10 µM, stronger effect = higher value, 100% means same as DMSO wells.
Assay [3] in a line: modulators of CIT2-GFP expression in yeast, primary screen, S. cerevisiae, GFP fusion, multiplex flow cytometry (AID 1870;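 active = percent response above a set limit, the screen-wide mean plus 3 SD, cut at about 130% in these data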;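 note: barcoded CIT2-GFP strain pooled with four other GFP strains with rapamycin as positive control; median GFP fluorescence per well over plate mean of DMSO wells so 100% = DMSO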). Conditions: 3 h, at 10 µM, stronger effect = higher value.
Assay [4] can be described thus: modulators of LAP4-GFP expression in yeast, primary screen, S. cerevisiae, multiplex flow cytometry (AID 1873;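 active = GFP signal, as percent of the solvent control, above the screen mean plus 3 SD, about 149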). Conditions: 3 h, at 10 µM, stronger effect = higher value.
Assay [5] is described as follows: modulators of AGP1-GFP expression in yeast TOR pathway, primary screen, cell-based, multiplex flow cytometry, S. cerevisiae (AID 1887;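 active = GFP signal above the screen-wide mean plus 3 SD, that is over about 124.5% of the solvent control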;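 note: AGP1-GFP fusion strain of S. cerevisiae within a five-strain barcoded multiplex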). Particulars: 3 h, at 10 µM, stronger effect = higher value.
The nature of assay [6]: inhibitors of CD8+ T cell-vesicle binding, pilot screen, LFA-1/ICAM-1 modulator project, MLPCN validation set, flow cytometry (AID 2523;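 active = response below a set limit, under 55% cells CD8-positive and vesicle-bound, and CD8 cells' 90th-percentile brightness under 279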;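 for vesicle binding response: mean PE anti-B7-1 fluorescence of CD8+ cells relative to row control; 100% = QL9-loaded vesicles with DMSO vehicle in the same plate row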). Particulars: 2C mouse CD8+ T cells, at 7 µM, stronger effect = lower value; double positive events: measured here: CD8+/vesicle+ event percentage.
The target of assay [7] is Integrin beta-1 (Homo sapiens) + Integrin alpha-4 (Homo sapiens) (UniProt P13612+P05556). The experiment in a line: inhibition of HUTS-21 binding to VLA-4, pilot screen, VLA-4 allosteric modulator project, U937 cells, HUTS-21 mAb, flow cytometry, validation set (AID 2674;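 active = inhibition above 50%, about 3 SD of the validation set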;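 note: antibody binding induced by the VLA-4 ligand LDV present at three times its Kd; 0% = LDV ligand with antibody and no compound and 100% = antibody without LDV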). Particulars: HUTS-21 LIBS mAb binding, at 6.7 µM, stronger effect = higher value, binding induced by LDV ligand.

A short description of assay [8]: superoxide lowering in aged yeast cells, pilot screen, validation compound set (AID 2706;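 active = superoxide response below 65% of plate, a cut near 3 SD across the whole screen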;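 note: yeast exposed to compound for one week at 30 degrees C before staining; 100% = mean of all compound wells on the same plate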). Conditions: S. cerevisiae aging, superoxide DHE fluorescence; at 10 µM, stronger effect = lower value.
Assay [9] concerns the target Beta-adrenergic receptor kinase 1 (Homo sapiens) (UniProt P25098). The assay is described as follows: GRK2 binders displacing RNA aptamer, biochemical, validation, human GRK2, bead flow cytometry (AID 488806;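 active = aptamer binding inhibition above 30%, about 3 SD of noise from non-fluorescent compounds; inactive = inhibition at or below 30%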). Conditions: bead-bound GRK2, FAM-aptamer displacement, at 10 µM, stronger effect = higher value.
Assay [10] has as its target AP-2 complex subunit beta (Homo sapiens) (UniProt P63010). The experiment in a line: inhibitors of arrestin peptide binding to AP2, pilot screen, biochemical, validation set, GST-AP2 beads, flow cytometry (AID 504541;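 active = inhibition above 54%, about 3 SD of non-fluorescent compounds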;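 note: AP2 carries R879A mutation and is captured from E. coli lysate; bead-bound FITC arrestin peptide fluorescence measuring arrestin peptide binding to AP2; 0% = DMSO wells and 100% = excess unlabeled arrestin peptide control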). Conditions: FITC arrestin peptide, at 10 µM, stronger effect = higher value, AP2 beta2 appendage fragment, R879A mutant.
A short description of assay [11]: yeast V-ATPase proton transport modulators, S. cerevisiae, pHLuorin, HTS validation (AID 504600; in the data active = response above about 15%;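 note: plate controls were DMSO for no effect and reference compound for full effect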). Particulars: S. cerevisiae pHLuorin cytosolic pH, at 10 µM, stronger effect = higher value.
The subject of assay [12] is anti-desmoglein-3 scFv antibody binding to human DSG3. The experiment in a line: inhibitors of anti-DSG3 scFv binding to DSG3, pilot screen, biochemical, validation compound set, bead-based, flow cytometry (AID 588368;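 active = binding below the plate cutoff, the plate median minus 3 SD, with a reading above zero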;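 note: signal is the median channel fluorescence of bead-bound GFP antibody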). Conditions: Protein G beads, DSG3-Fc, scFv-GFP binding, at 10 µM, stronger effect = lower value.
A short description of assay [13]: inhibitors of fungal efflux pumps CDR1, CDR2, MDR1, pilot screen, validation compound set, multiplex, phenotypic (AID 588506;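 active = efflux inhibition above 0.42, the validation set average plus 4 SD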;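 note: Nile Red retained in cells so higher fluorescence means more efflux inhibition; 0 = negative control wells and 1 = enniatin B 25 µM full block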). Conditions: S. cerevisiae pump-expressing triplex, Nile Red efflux flow cytometry; at 10 µM; stronger effect = higher value; the pumps come from Candida albicans.
Assay [14] concerns the target ATP-binding cassette sub-family B member 6 (Homo sapiens) (UniProt Q9NP58). The assay is described as follows: ABCB6 transporter inhibitors, pilot screen, K562-ABCB6 cells, flow cytometry, validation set (AID 588550;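 active = inhibition above the screen-wide mean plus 3 SD, about 51%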;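 note: 0% = DMSO wells and 100% = benzethonium chloride 70 µM positive control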). Particulars: K562-ABCB6 porphyrin accumulation, 1 h, at 10 µM, stronger effect = higher value.
A short description of assay [15]: promoters of myeloid differentiation in arrested cells, primary screen, cell-based, GFP/MAC1 double positive, flow cytometry, validation set (AID 588685;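 active = differentiation response of at least 50%, scaled between solvent and reference control, from cells with both markers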;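 note: compound exposure lasts four days before antibody staining and flow analysis; 0% = DMSO wells and 100% = 5 µM fulvestrant positive control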). Particulars: ER-HoxA9 marrow cells, stronger effect = higher value, normalized: vehicle 0, fulvestrant 100.

The values below come from PubChem BioAssay.

Results filed as inconclusive are left out. The source made the active and inactive calls. Cut-off read from the data, not from the text of the source, unless noted: active = percent of DMSO control GFP below about 86%; inactive = the rest, inconclusive results apart.

Integrin beta-1 (Homo sapiens) + Integrin alpha-4 (Homo sapiens), sequence (P05556 whole entry, looked up): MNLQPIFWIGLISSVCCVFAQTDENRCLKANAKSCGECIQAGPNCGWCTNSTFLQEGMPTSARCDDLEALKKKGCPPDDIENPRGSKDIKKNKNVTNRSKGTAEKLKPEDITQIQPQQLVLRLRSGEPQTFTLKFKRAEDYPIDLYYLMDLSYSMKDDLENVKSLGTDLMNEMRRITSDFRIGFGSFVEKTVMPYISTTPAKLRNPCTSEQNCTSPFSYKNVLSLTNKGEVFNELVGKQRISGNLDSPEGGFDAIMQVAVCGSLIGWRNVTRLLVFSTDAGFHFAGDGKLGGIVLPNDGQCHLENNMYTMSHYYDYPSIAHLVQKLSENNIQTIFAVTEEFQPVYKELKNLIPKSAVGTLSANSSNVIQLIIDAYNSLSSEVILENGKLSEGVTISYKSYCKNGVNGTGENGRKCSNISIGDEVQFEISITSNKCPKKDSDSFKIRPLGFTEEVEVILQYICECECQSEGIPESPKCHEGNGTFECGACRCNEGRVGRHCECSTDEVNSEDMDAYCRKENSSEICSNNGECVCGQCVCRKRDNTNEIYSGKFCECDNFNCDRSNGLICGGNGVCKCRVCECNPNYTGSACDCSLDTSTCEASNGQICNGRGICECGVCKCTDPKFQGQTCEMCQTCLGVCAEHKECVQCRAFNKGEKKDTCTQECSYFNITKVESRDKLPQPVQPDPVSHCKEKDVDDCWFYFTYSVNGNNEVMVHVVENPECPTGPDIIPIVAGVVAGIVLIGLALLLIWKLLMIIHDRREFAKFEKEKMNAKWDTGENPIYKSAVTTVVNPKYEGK
Integrin beta-1 (Homo sapiens) + Integrin alpha-4 (Homo sapiens), sequence (P13612 whole entry, looked up): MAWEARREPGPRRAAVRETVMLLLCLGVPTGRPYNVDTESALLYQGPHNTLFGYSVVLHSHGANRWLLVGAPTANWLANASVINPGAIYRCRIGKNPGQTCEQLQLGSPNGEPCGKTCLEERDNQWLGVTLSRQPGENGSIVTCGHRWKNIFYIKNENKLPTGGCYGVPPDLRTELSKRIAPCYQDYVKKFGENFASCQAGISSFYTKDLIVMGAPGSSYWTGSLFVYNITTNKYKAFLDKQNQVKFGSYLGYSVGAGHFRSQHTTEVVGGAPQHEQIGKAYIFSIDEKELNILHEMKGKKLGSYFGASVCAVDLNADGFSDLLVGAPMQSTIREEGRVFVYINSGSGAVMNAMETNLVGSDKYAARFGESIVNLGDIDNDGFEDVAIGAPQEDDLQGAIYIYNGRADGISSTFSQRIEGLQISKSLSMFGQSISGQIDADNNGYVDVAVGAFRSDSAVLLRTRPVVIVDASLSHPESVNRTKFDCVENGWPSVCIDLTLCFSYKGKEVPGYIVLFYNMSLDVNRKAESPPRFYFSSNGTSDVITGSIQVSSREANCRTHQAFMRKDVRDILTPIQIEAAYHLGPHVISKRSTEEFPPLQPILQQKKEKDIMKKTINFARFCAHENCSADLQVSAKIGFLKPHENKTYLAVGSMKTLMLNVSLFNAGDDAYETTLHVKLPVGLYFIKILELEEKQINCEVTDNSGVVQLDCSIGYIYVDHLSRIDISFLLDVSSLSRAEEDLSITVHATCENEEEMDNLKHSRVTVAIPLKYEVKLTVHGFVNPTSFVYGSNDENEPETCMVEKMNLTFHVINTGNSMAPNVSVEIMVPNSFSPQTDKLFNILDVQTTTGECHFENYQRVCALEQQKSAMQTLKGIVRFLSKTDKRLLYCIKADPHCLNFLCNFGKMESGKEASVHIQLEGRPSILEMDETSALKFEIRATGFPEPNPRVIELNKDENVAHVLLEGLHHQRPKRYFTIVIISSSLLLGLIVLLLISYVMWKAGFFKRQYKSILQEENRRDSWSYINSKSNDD
ATP-binding cassette sub-family B member 6 (Homo sapiens), sequence (Q9NP58 whole entry, looked up): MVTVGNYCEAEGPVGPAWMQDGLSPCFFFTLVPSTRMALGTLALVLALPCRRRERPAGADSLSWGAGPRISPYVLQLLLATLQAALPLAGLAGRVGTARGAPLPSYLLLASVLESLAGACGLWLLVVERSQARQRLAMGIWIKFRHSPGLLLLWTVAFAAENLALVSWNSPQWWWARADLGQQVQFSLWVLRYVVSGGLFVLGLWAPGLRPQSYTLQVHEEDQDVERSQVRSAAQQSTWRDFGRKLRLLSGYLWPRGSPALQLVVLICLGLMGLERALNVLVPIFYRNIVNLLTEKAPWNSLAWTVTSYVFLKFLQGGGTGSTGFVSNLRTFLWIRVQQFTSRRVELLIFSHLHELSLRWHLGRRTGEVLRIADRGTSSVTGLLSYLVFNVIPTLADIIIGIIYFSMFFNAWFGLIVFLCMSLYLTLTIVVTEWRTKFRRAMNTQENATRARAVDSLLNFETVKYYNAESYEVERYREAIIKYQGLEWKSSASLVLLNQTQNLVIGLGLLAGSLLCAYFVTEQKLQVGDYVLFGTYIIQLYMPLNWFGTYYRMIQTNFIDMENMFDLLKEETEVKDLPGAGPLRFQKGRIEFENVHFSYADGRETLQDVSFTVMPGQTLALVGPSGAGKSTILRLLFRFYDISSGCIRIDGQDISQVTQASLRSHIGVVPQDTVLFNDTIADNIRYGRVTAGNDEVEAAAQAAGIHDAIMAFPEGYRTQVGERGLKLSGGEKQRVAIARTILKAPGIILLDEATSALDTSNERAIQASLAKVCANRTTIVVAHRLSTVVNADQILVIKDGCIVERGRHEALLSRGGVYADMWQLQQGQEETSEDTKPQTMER
AP-2 complex subunit beta (Homo sapiens), sequence (P63010 whole entry, looked up, the tested form may be a part, one chain of several): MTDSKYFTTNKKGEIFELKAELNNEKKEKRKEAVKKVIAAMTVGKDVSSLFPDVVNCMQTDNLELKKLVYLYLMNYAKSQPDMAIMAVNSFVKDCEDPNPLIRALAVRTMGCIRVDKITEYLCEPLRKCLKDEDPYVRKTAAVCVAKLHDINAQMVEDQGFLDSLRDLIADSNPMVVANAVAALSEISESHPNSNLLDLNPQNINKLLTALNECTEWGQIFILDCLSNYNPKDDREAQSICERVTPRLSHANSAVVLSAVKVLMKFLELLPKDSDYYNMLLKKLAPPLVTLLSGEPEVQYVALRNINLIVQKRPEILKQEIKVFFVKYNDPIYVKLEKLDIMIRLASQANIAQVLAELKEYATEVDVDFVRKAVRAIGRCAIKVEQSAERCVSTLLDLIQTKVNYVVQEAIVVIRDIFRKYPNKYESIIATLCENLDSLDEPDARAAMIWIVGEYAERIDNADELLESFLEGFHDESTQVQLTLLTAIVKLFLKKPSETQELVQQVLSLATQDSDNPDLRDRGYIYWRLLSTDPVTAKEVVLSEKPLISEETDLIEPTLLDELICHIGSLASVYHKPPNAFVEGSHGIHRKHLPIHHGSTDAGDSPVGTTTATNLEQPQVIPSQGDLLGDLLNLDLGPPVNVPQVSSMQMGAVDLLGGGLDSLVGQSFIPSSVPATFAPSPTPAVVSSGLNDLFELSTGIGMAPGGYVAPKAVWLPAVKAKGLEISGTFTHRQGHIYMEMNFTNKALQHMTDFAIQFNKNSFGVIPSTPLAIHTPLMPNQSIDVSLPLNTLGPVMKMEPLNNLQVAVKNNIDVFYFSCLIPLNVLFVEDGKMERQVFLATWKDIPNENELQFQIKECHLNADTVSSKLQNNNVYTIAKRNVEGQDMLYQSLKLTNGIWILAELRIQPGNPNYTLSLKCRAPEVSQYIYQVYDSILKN
Beta-adrenergic receptor kinase 1 (Homo sapiens), sequence (P25098 whole entry, looked up): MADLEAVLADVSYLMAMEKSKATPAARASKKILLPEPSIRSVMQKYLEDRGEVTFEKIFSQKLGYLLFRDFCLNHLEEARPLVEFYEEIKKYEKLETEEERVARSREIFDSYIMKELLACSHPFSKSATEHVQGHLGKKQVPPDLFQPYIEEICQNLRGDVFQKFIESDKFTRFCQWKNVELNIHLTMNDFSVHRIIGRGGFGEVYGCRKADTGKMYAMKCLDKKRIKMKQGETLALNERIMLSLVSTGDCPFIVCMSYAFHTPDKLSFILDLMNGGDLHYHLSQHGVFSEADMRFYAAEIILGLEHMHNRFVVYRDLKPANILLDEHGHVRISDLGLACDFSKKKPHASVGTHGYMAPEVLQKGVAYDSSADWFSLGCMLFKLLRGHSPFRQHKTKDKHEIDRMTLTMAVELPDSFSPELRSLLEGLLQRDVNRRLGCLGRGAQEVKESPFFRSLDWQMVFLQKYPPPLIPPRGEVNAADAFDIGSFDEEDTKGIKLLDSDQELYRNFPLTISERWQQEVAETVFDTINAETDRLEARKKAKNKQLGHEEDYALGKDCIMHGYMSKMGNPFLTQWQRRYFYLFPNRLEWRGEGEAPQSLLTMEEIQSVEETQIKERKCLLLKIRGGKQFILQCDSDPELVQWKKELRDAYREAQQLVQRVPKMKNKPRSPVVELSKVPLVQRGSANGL

Consider `CC(=O)NC1C(OCCOc2ccc(Cl)cc2Cl)OC(COC(C)=O)C(OC(C)=O)C1OC(C)=O` (stereo not given), for which, in assay [1], the percent of DMSO control GFP was 103% (inactive). Moreover, the GFP response vs DMSO in [2] is 102% (inactive); in [4], 91.3% (inactive). For the same compound, the percent response of DMSO control in [3] was 108% (inactive). Besides, the GFP response, % of DMSO in assay [5] is 94.5% (inactive). Also, in assay [6], the double positive events came to 55.1%. The vesicle binding response in assay [6] was 168% (inactive). The inhibition in assay [7] was 16.6% (inactive); in [10] it was 8.3% (inactive); in assay [14], 9% (inactive). Also, the superoxide response (% of plate) in assay [8] was 108% (inactive). For the same compound, the aptamer binding inhibition in assay [9] was 3% (inactive). In addition, the response in [11] is -6.83% (inactive). Moreover, the binding (% of control) in assay [12] is 101% (inactive). Besides, the efflux inhibition (fraction of control) in assay [13] was -0.2 (inactive). In addition, the differentiation response in assay [15] is 20.8% (inactive).
In the case of `Cc1oc2cc(O)ccc2c(=O)c1Oc1ccccc1Br`, the percent of DMSO control GFP in assay [1] is 96.9% (inactive). For the same compound, the values for the GFP response vs DMSO in assay [2] and in [4] were 108% (inactive) and 102% (inactive), respectively. The percent response of DMSO control in assay [3] is 93% (inactive). In addition, the GFP response, % of DMSO in [5] was 98.1% (inactive). This compound also registered a double positive events in assay [6] of 54.8%. In assay [6], the vesicle binding response was 172% (inactive). Besides, the inhibition in assay [7] was -12.4% (inactive); in assay [10], 4.89% (inactive); in [14], 9% (inactive). Besides, in [8], the superoxide response (% of plate) is 101% (inactive). Besides, the aptamer binding inhibition in assay [9] is 6% (inactive). Further, the response in [11] is 1.47% (inactive). The binding (% of control) in assay [12] was 102% (inactive). For the same compound, in assay [13], the efflux inhibition (fraction of control) is -0.31 (inactive). Moreover, the differentiation response in [15] is -13.1% (inactive).
Take `O=C1N=c2ccccc2=C1c1[nH]c(=S)[nH]c1O`: in assay [1], the percent of DMSO control GFP is 98.8% (inactive). Further, the GFP response vs DMSO in [2] was 96.9% (inactive); in assay [4], 81.3% (inactive). In addition, the percent response of DMSO control in assay [3] is 106% (inactive). Moreover, in [5], the GFP response, % of DMSO was 99.6% (inactive). Also, the double positive events in assay [6] stood at 56.8%. The vesicle binding response in assay [6] is 181% (inactive). In addition, the inhibition is 2.56% (inactive) in [7], 2.65% (inactive) in assay [10] and 8% (inactive) in assay [14]. The superoxide response (% of plate) in [8] is 98.7% (inactive). For the same compound, in [9], the aptamer binding inhibition is -2% (inactive). Further, in [11], the response was 3.63% (inactive). In addition, the binding (% of control) in assay [12] was 98% (inactive). In addition, in assay [13], the efflux inhibition (fraction of control) is -0.12 (inactive). In [15], the differentiation response was -19.6% (inactive).
As to `CC[N+](C)(CC)CCOC(=O)C(O)(c1ccccc1)C1CCCCC1` (stereo not given), the percent of DMSO control GFP in assay [1] is 101% (inactive). In addition, the GFP response vs DMSO in [2] is 103% (inactive); in assay [4], 105% (inactive). Also, in [3], the percent response of DMSO control was 105% (inactive). The GFP response, % of DMSO in assay [5] is 103% (inactive). Further, the double positive events in [6] came out at 57.8%. Moreover, the vesicle binding response in [6] was 175% (inactive). In addition, the inhibition is -32.9% (inactive) in assay [7], -1.88% (inactive) in [10] and -1% (inactive) in assay [14]. Further, the superoxide response (% of plate) in [8] is 102% (inactive). Further, the aptamer binding inhibition in assay [9] is -3% (inactive). Further, in assay [11], the response was 6.06% (inactive). For the same compound, the binding (% of control) in assay [12] was 98.5% (inactive). In addition, the efflux inhibition (fraction of control) in assay [13] is -0.01 (inactive). For the same compound, the differentiation response in assay [15] was 0% (inactive).
Turning to `CC(=O)OCC(=O)[C@H]1CC[C@H]2[C@@H]3CC=C4C[C@@H](O)CC[C@]4(C)[C@H]3CC[C@]12C`, the percent of DMSO control GFP in [1] is 106% (inactive). Also, the figures for the GFP response vs DMSO in assay [2] and in [4] were 95.9% (inactive) and 115% (inactive), respectively. In assay [3], the percent response of DMSO control was 114% (inactive). For the same compound, in assay [5], the GFP response, % of DMSO was 89.4% (inactive). Further, in assay [6], the double positive events worked out at 59.7%. In addition, the vesicle binding response in [6] is 174% (inactive). The inhibition in assay [7] was 4.42% (inactive); in assay [10], -2.87% (inactive); in assay [14], 6% (inactive). Moreover, the superoxide response (% of plate) in assay [8] is 99% (inactive). Further, the aptamer binding inhibition in assay [9] is 0% (inactive). For the same compound, the response in [11] was 0.3% (inactive). The binding (% of control) in assay [12] was 101% (inactive). In assay [13], the efflux inhibition (fraction of control) was 0.29 (inactive). Also, in assay [15], the differentiation response was -27.6% (inactive).

As usually defined, the inhibition is the relative decrease from the control value, in per cent.
